IMPase inh – cell-permeable inhibitors of inositol monophosphatase (IMPase); inhibition (IP1 accumulation), % at 46.1 µM; CHO-M1 cells, IP1 accumulation, HTRF TR-FRET ratio; 120,000 tested, under 10 active; P97697; active = well fitted curve in the direction sought with a large enough effect in the signal ratio, not every such curve was filed as active; inconclusive = small, poorly fitted or top-dose-only effect, or a change in a side signal; inactive = no such curve, though single readings can be large or run the other way; the % refers to the signal ratio;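 note: cells stimulated with carbachol in lithium chloride buffer; higher means more IMPase inhibition seen as more IP1 and lower FRET ratio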
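Cellular IMPase inhibition is scored as a rise in cytosolic IP1, detected by competitive TR-FRET between d2-labelled IP1 and a europium anti-IP1 antibody. M1-expressing CHO cells were stimulated with carbachol for 30 min at 37C, with lithium (50 mM LiCl) present in the buffer.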
IMPase Li cell – cell-permeable IMPase inhibitors with lithium potentiation; CHO-M1 cells, IP1 TR-FRET (IP-One), carbachol + lithium; Potency, µM (highest dose often 59.4 µM), most hits filed as inhibitors; actives 0.35% (n = 210,000); AID 1457;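 note: IP1 builds up when IMPase is blocked and the TR-FRET signal falls; nearly all actives have a fitted effect of over 50% in size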
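Test compounds were applied to CHO-M1 cells previously cultured for 16–30 h at 2000 per well. A small lithium amount accompanied them; after 30 min at 37C, IP1 was quantified by TR-FRET.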
ALOX12 inhib – blocks human 12-lipoxygenase activity; purified 12-hLO, xylenol orange hydroperoxide absorbance; Potency, µM (highest dose often 57.1 µM), usual class: inhibitors; actives 0.12% (n = 150,000); AID 1452; note: nearly all actives have a fitted effect of over 55% in size
Target sequence (P18054 whole entry, looked up): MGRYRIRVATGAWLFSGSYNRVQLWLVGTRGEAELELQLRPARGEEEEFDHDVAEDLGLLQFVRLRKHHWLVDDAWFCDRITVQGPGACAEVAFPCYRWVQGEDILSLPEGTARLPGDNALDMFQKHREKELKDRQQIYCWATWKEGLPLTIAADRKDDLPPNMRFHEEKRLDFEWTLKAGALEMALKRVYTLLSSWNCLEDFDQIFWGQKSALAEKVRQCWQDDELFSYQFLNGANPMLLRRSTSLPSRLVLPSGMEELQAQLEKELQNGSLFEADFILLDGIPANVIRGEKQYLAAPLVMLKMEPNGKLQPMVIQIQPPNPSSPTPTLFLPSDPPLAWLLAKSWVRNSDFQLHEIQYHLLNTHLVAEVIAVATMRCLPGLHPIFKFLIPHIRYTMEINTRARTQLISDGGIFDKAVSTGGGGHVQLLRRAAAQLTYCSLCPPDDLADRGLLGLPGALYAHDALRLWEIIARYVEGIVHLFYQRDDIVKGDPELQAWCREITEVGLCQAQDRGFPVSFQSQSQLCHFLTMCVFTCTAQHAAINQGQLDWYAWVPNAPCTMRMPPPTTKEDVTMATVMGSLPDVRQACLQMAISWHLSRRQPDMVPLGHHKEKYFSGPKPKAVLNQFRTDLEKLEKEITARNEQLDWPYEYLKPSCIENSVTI
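Purified human 12hLO (150 nM), preincubated 15 min with compound, then 40 uM arachidonic acid for 30 min, room temperature, Hepes pH 7.0 with 0.01% Triton X-100. Hydroperoxide detected by ferrous iron/xylenol orange; 573/405 nm absorbance ratio gives reaction progress.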
PNC assembly inh – perinucleolar compartment assembly inhibition; PC3M PTB-GFP, PNC prevalence imaging, 16 h; stronger effect = lower value; activity change (PNC), negative = inhibition, % at 10 µM; actives 3.1% (n = 140,000);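 active = readout at or below -70, meaning at least 70% loss of cells showing the perinucleolar compartment, a nuclear body marking cancer cells; inconclusive = readout between -30 and a set limit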
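Compounds are pinned in duplicate onto adhered PC3M cells stably expressing GFP-tagged PTB and incubated 16 h at 37 C. Cells are then fixed, nuclei stained with Hoechst, and PNC-positive cells counted.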
ALOX15B inhib – blocks human 15-lipoxygenase 2 activity. purified 15hLO-2, xylenol orange hydroperoxide absorbance. Potency, µM (series often up to 57.1 µM), most hits filed as inhibitors. actives 0.56% (n = 110,000). AID 881; note: nearly all actives have a fitted effect of over 60% in size
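Read-out: hydroperoxide product oxidises ferrous iron, measured as xylenol orange complex via the 573-to-405 nm absorbance ratio after 30 min. Reaction: 50 nM enzyme, 15 min compound preincubation, 45 uM arachidonic acid, 90 min RT, Hepes pH 7.5 with Triton X-100.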
Hits are given with their value; [ ] = another dose, or the depositor's remark. The full list was thinned out, with hits kept by preference. Unless noted, calls come from the whole dose curve; as a rule, active = well fitted curve in the direction sought with a large enough effect; inconclusive = small, poorly fitted or top-dose-only effect, or another doubt; inactive = no such curve, though single readings can be large; an effect the other way counts as inactive or inconclusive.

For C=CCNC(=O)COc1ccc(Br)cc1Cl the results were IMPase inh inactive, IMPase Li cell inactive, ALOX12 inhib inactive, PNC assembly inh -114 and ALOX15B inhib inactive.
CCOC(=O)CSC1=C(C#N)C(c2ccc(Cl)cc2)CC(=O)N1 (stereo not given) was read as IMPase inh inactive, IMPase Li cell inactive, ALOX12 inhib inactive, PNC assembly inh inactive and ALOX15B inhib inactive.
Screening O=C1c2cccc3c([N+](=O)[O-])ccc(c23)C(=O)N1c1ccccn1 returned IMPase inh inconclusive, IMPase Li cell inactive, ALOX12 inhib inactive, PNC assembly inh -105 and ALOX15B inhib inconclusive.
Cc1csc(NC(=O)CSc2nnc(-c3ccc(S(=O)(=O)N4CCCC4)cc3)o2)n1 was read as IMPase inh inactive, IMPase Li cell inactive, ALOX12 inhib inactive, PNC assembly inh inactive and ALOX15B inhib inactive.
For Cc1cc(C(=O)N/N=C/c2cccnc2)c(C)o1 the results were IMPase inh inactive, IMPase Li cell inactive, ALOX12 inhib inactive, PNC assembly inh inactive and ALOX15B inhib inactive.
Screening CC(=O)N[C@H](Cc1ccc(O)cc1)C(=O)O returned IMPase Li cell inactive, ALOX12 inhib inactive[11.4 µM] and ALOX15B inhib inactive[11.4 µM].
For O=c1cc(O)c2c(=O)n(-c3ccccc3)c3c(c2o1)CCCCCC3 the results were IMPase Li cell inactive, ALOX12 inhib inactive and PNC assembly inh -88.
`O=C(CSc1nccn1-c1ccccc1)c1ccc(Cl)cc1` gave IMPase inh inactive, IMPase Li cell inactive, ALOX12 inhib inactive, PNC assembly inh -100 and ALOX15B inhib inactive.
Screening CC(=O)N1CCC2(CCCN(C(=O)Nc3cccc(C#N)c3)C2)CC1 returned IMPase Li cell inactive, ALOX12 inhib inactive and ALOX15B inhib inactive.
Screening Fc1ccc(Nc2nc(Oc3ccc4c(c3)OCO4)nc(N3CCOCC3)n2)c(F)c1 returned IMPase inh inactive, IMPase Li cell inactive, ALOX12 inhib inactive, PNC assembly inh -95.2 and ALOX15B inhib inactive.
NC(=O)CSc1ncnc2c1oc1ccccc12 was read as IMPase inh inconclusive, IMPase Li cell 13µM, ALOX12 inhib inactive, PNC assembly inh inactive and ALOX15B inhib inactive.
For Cc1nn(-c2cc(N3CCCCC3)ccc2N)c(=O)c2ccccc12 the results were IMPase inh inactive, IMPase Li cell inactive, ALOX12 inhib inactive and PNC assembly inh -119.
For Cc1cc(C(=O)N/N=C/c2cccnc2)cs1 the results were IMPase Li cell inactive, ALOX12 inhib inactive and PNC assembly inh -114.
Screening Nc1cccc2nc3ccccc3cc12 returned IMPase inh inactive, IMPase Li cell inactive, ALOX12 inhib inactive, PNC assembly inh -113.4 and ALOX15B inhib inactive.
Screening O=C(O)c1n[nH]c2c1CCCCC2 returned IMPase inh inactive, IMPase Li cell inactive, ALOX12 inhib inactive, PNC assembly inh -89.0 and ALOX15B inhib inactive.
Screening CN(CCOc1ccc(-c2ccn(S(=O)(=O)c3cccc4ccccc34)n2)cc1)c1ccccn1 returned IMPase inh inactive[1.84 µM], IMPase Li cell inactive, ALOX12 inhib inactive, PNC assembly inh -89 and ALOX15B inhib inactive[11.4 µM].
Screening O=C(Nc1ccccc1C(F)(F)F)C1CC(=O)N(c2ccccc2F)C1 (stereo not given) returned IMPase inh inactive, IMPase Li cell inactive, ALOX12 inhib inactive, PNC assembly inh -81 and ALOX15B inhib inactive.
Screening C[C@H](Br)C(=O)Nc1ccc(C(=O)O)c(O)c1 returned IMPase Li cell inactive, ALOX12 inhib inactive[11.4 µM] and ALOX15B inhib inactive[11.4 µM].
For COc1ccc(-c2coc3cc4oc(=O)cc(C)c4cc23)cc1F the results were IMPase inh inactive, IMPase Li cell inactive, ALOX12 inhib inactive, PNC assembly inh inactive and ALOX15B inhib inconclusive.
Cc1cc(C)c(-c2c(O)c3cccc4c3n(c2=O)CCC4)c(C)c1 was read as IMPase inh inactive, IMPase Li cell inactive, ALOX12 inhib inactive and PNC assembly inh -100.
COc1ccc(NC(=O)N2CC[C@@]3(CCCN(C(C)=O)C3)C2)cc1 was read as IMPase Li cell inactive, ALOX12 inhib inactive and ALOX15B inhib inactive.
Screening COc1ccccc1-c1nc(NCc2ccccc2)c2ccccc2n1 returned IMPase Li cell inactive, ALOX12 inhib inactive and ALOX15B inhib inactive.
Screening COCCn1c(=O)c(-c2cccs2)nc2cnc(OCc3ccccc3)nc21 returned IMPase Li cell inactive, ALOX12 inhib inactive and ALOX15B inhib inactive.
`O=C(Nc1ccc(OC(F)F)c(Cl)c1)Nc1ccc2c(c1)OCO2` gave IMPase inh inactive, IMPase Li cell inactive, ALOX12 inhib inactive, PNC assembly inh -87 and ALOX15B inhib inactive[2.29 µM].
`COCCCNC(=O)CN(c1cc(Cl)cc(Cl)c1)S(C)(=O)=O` gave IMPase inh inactive, IMPase Li cell inactive, ALOX12 inhib inactive and PNC assembly inh -100.
`COc1ccc(CC(N)C(=O)N[C@H]2[C@@H](O)[C@H](n3cnc4c(N(C)C)ncnc43)O[C@@H]2CO)cc1` (stereo not given in full) gave IMPase Li cell inactive, ALOX12 inhib inactive[0.00818 µM] and ALOX15B inhib inactive[0.0915 µM].
CCOC(=O)c1[nH]n(-c2ccc(Cl)cc2)c(=O)c1C was read as IMPase Li cell inactive, ALOX12 inhib inactive and PNC assembly inh -114.
O=C(NC(=S)N1CCN(c2ccc(Cl)cc2[N+](=O)[O-])CC1)c1cccs1 was read as IMPase inh inactive, IMPase Li cell inactive, ALOX12 inhib inactive and PNC assembly inh -112.5.
For OCCN1CCN(CCCN2c3ccccc3C=Cc3ccccc32)CC1 the results were IMPase inh inactive, IMPase Li cell inactive, ALOX12 inhib inactive and ALOX15B inhib inactive.
For COc1cccc(Cn2c(=O)c(-c3cccc(C#N)c3)nc3cnc(Nc4ccccc4)nc32)c1 the results were IMPase Li cell inactive, ALOX12 inhib inactive and ALOX15B inhib inactive.
For O=c1c2ccccc2c(-c2ccc(O)cc2)nn1-c1cccc(C(F)(F)F)c1 the results were IMPase inh inactive, IMPase Li cell inactive, ALOX12 inhib inactive and PNC assembly inh -85.
COc1ccc(NC(=O)Nc2cccc([N+](=O)[O-])c2)cc1Cl was read as IMPase inh inactive, IMPase Li cell inactive, ALOX12 inhib inactive and PNC assembly inh inconclusive.
For CCOC(=O)c1c(NC(=O)CSc2nnc(CNc3ccc(F)cc3)o2)sc(C)c1C the results were IMPase inh inactive, IMPase Li cell inactive, ALOX12 inhib inactive, PNC assembly inh inactive and ALOX15B inhib inactive.
`CCCCCCc1ccc(-c2ncc(N)cn2)cc1` gave IMPase inh inactive, IMPase Li cell inactive, ALOX12 inhib inactive, PNC assembly inh inconclusive and ALOX15B inhib inactive.
Cc1ccc2nc(SCC(=O)NCc3ccco3)c(C#N)cc2c1 was read as IMPase inh inconclusive, IMPase Li cell inconclusive, ALOX12 inhib inactive, PNC assembly inh inactive and ALOX15B inhib inactive[2.29 µM].
Cc1cccc(C)c1Nc1oc(-c2ccccc2)nc1-c1ccccc1F was read as IMPase Li cell inactive and ALOX12 inhib inactive.
`CC1CCCCC1NC(=O)CSc1nnc(-c2ccccc2)n1N` (stereo not given) gave IMPase inh inactive, ALOX12 inhib inactive, PNC assembly inh -121.8 and ALOX15B inhib inactive.
